Smad3 FoxH1 inh: Smad3/FoxH1 peptide binding inhibitors, primary screen, biochemical, TR-FRET; TR-FRET Smad3/Dy647-FoxH1 peptide binding, europium anti-His; inhibition, % at 25 µM; 88,000 tested, 0.29% active;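 active = compounds that reduce the energy-transfer binding signal between the protein and its labelled peptide by more than half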
Target sequence (P84022 whole entry, looked up): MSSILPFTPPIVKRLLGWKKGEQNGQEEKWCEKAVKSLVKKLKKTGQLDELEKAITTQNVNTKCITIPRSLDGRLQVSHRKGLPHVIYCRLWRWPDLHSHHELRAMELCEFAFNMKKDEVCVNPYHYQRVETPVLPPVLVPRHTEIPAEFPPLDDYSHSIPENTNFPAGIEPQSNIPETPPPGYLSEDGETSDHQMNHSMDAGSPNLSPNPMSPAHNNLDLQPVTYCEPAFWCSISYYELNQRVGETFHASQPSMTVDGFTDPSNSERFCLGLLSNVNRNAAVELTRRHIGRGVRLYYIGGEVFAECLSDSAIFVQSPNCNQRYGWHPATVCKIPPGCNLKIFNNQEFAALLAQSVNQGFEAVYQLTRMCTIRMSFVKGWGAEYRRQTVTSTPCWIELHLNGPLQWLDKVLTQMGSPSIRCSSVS
ERa coact pot: enhancers of ERα–SRC-1 coactivator binding, primary screen, biochemical, TR-FRET, ERα LBD, low estradiol | AID 639, 2007 | 86,000 tested, 1.3% active | TR-FRET ERalpha-LBD/SRC-Cy5 coactivator binding, 2 h; 100 = basal binding, no effect | coactivator binding (% of control), % at 25.6 µM | Estrogen receptor (Homo sapiens), P03372; in the data active = activity above about 200%;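 note: binding measured in presence of low estradiol as agonist stimulus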
ERa SRC1 inh: ERα–SRC-1 coactivator interaction inhibitors, primary screen, biochemical, TR-FRET, ERα LBD, estradiol-bound | AID 629, 2007 | 86,000 tested, 1.7% active | inhibition, % at 25.6 µM | TR-FRET ER-alpha LBD / SRC-1 peptide | Estrogen receptor (Homo sapiens), P03372; in the data active = inhibition above about 50%
ERb SRC1 inh: inhibitors of ERβ-SRC1 coactivator interaction, primary screen, biochemical, TR-FRET, ERβ LBD, SRC-1 peptide; TR-FRET ER-beta LBD / SRC1-Cy5 peptide binding; receptor agonist-loaded with 1 µM estradiol; inhibition, % at 25.6 µM; 86,000 tested, 1.3% active;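 active = compounds whose percent inhibition of the receptor-coactivator binding signal exceeds about 50% in the single-dose screen, limit read from the data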
MRP-1 activ: H69AR viability gain despite doxorubicin, primary screen, MRP-1 activator project, H69AR cells, CellTiter-Glo | viability rescue | viability increase, % at 10 µM | 140,000 tested, 0.61% active | AID 799, 2007;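 active = viability gain under doxorubicin at or above a set limit, the compound median plus 3 SD, cut at about 4.7% in these data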;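 note: MRP-1 overexpressing cells given doxorubicin 25 µM after compound pretreatment; 18-22 h compound pretreatment then 72 h with doxorubicin before readout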
MRP reversal: reversal of MRP1-mediated doxorubicin resistance, primary screen, H69AR cells, doxorubicin co-treatment | AID 602, 2007 | H69AR cells + 2 uM doxorubicin, CellTiter-Glo, 72 h | 85,000 tested, 0.04% active | differential viability (reversal), % at 10 µM;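 active = viability drop by adding the cancer drug above about 55%, with treated viability meeting a 40% cutoff, limit read from the data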;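 note: larger differential means the compound sensitizes cells more to doxorubicin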
Of the large screens only hits and unclear results are named; the others gave an inactive call; [ ] = remark or other dose. Shown are actives, neighbours in structure and some others; about 2.9% of the full set was active somewhere.

Cc1ccccc1C(=O)Nc1ccccc1	none
NCS(=O)(=O)O	none (no result: ERa coact pot, ERa SRC1 inh, ERb SRC1 inh, MRP-1 activ, MRP reversal)
Cc1cc2cc(CN3C(=O)c4ccccc4C3=O)ccc2n1C	ERa coact pot 300[fluorescence artefact?]
O=C(Nc1nc(-c2nc3ccccc3s2)cs1)c1ccco1	ERa coact pot 287.6[fluorescence artefact?]
Cc1nc2ccc3nc(NC(=O)c4ccc5c(c4)OCCO5)sc3c2s1	ERa coact pot 418[fluorescence artefact?], ERa SRC1 inh 62[fluorescence artefact?]
CSCCC1NC(=O)NC1=O (centres undefined)	ERa SRC1 inh 62
CCOc1ccc2[nH]c(=O)c(CN(Cc3ccc(F)cc3)C(=O)c3ccco3)cc2c1	none
Cc1nc2c(ccc3nc(NC(=O)c4ccc5c(c4)OCCO5)sc32)s1	ERa coact pot 201[fluorescence artefact?], ERa SRC1 inh 75[fluorescence artefact?], ERb SRC1 inh 58[fluorescence artefact?]
Cc1onc(-c2ccccc2Cl)c1C(=O)NCc1ccco1	ERa SRC1 inh 86[fluorescence artefact?], ERb SRC1 inh 54
O=C(COC(=O)C1CC2C=CC1C2)NCc1ccc(F)cc1 (centres undefined)	none (no result: Smad3 FoxH1 inh, ERa coact pot, ERa SRC1 inh, ERb SRC1 inh, MRP reversal)
CC(=O)Nc1ccc(Cc2ccc3[nH]c(=O)cc(C)c3c2)cc1	none (no result: ERa coact pot, ERa SRC1 inh, ERb SRC1 inh, MRP-1 activ, MRP reversal)
Cc1ccc2[nH]c(=O)c(-c3noc(-c4ccncc4)n3)cc2c1	none (no result: MRP-1 activ)
CCOC(=O)c1c(C)[nH]c(C(=O)COC(=O)c2ccc(N3CCCC3=O)cc2)c1C	ERa coact pot 218[fluorescence artefact?], ERa SRC1 inh 51[fluorescence artefact?]
CCc1ccc2nc(NC(=O)c3ccc4c(=O)[nH]c(CN5CCOCC5)nc4c3)sc2c1	ERa SRC1 inh 69
CC1=C(C(=O)OC(C)C)C(c2ccco2)NC(=O)N1 (centres undefined)	ERb SRC1 inh 55[fluorescence artefact?]
Cc1cccc(N2CSC3=C(C#N)C(c4ccc(C)o4)CC(=O)N3C2)c1 (centres undefined)	ERa SRC1 inh 83, ERb SRC1 inh 68[fluorescence artefact?]
COc1cccc(-n2nnc3c(=O)n(Cc4ccc(Br)cc4)cnc32)c1	ERa coact pot 353.7[fluorescence artefact?], ERa SRC1 inh 51.9[fluorescence artefact?]
Cc1cccc(N2CCN(C(=O)C3CCCCC3)CC2)c1C	none
COc1ccccc1CNC(=O)/C=C/c1cc2c(cc1Br)OCO2	none (no result: Smad3 FoxH1 inh, ERa coact pot, ERa SRC1 inh, ERb SRC1 inh, MRP reversal)
Nc1nc(-c2ccco2)c(-c2ccco2)s1	ERb SRC1 inh 53.9
CCOC(=O)c1cnc(N(C)C)nc1SC(=N)N	none (no result: ERa coact pot, ERa SRC1 inh, ERb SRC1 inh, MRP-1 activ, MRP reversal)
CCCNC(=O)c1ccccc1NS(=O)(=O)c1ccc2c(c1)OCCO2	none
CN1C(=O)N(S(=O)(=O)c2ccc(F)c(F)c2F)C(=O)C1(C)C	none
CCOC(=O)C1CCN(C(=O)C2CCN(c3nc4ccc(OC)cc4s3)CC2)CC1	ERb SRC1 inh 91[fluorescence artefact?] (no result: MRP reversal)
Clc1ccc(C2CC(c3ccccc3)Nc3ncnn32)cc1 (centres undefined)	none
Cc1nc2ccc3nc(NC(=O)c4ccc(S(=O)(=O)N5CCOCC5)cc4)sc3c2s1	none (no result: Smad3 FoxH1 inh, ERa coact pot, ERa SRC1 inh, ERb SRC1 inh, MRP reversal)
Cc1cc(-c2nc3ncccc3o2)ccc1NC(=O)CC(C)C	none (no result: Smad3 FoxH1 inh, ERa coact pot, ERa SRC1 inh, ERb SRC1 inh, MRP reversal)
O=C(Nc1ccccc1)c1cccc(-c2nnc(-c3ccccc3)o2)c1	ERa coact pot 309[fluorescence artefact?]
CCc1nn2c(N)c(/C=C3\C=Nc4ccccc43)c(=O)nc2s1	MRP-1 activ 8.2 (no result: Smad3 FoxH1 inh, ERa coact pot, ERa SRC1 inh, ERb SRC1 inh, MRP reversal)
CCOC(=O)c1c(-c2ccccc2Cl)csc1NC(=O)CSc1nc(C)cc(=O)[nH]1	none (no result: Smad3 FoxH1 inh, ERa coact pot, ERa SRC1 inh, ERb SRC1 inh, MRP reversal)
O=C(Nc1nc(-c2nc3ccccc3s2)cs1)C1CC1	none
Cc1oc2c(cc(NS(=O)(=O)c3ccc4c5c(cccc35)C(=O)N4)c3ccccc32)c1C(=O)OC(C)C	ERa SRC1 inh 93[fluorescence artefact?], ERb SRC1 inh 57
N[C@@H](CSC1(c2ccc(Cl)cc2)c2ccccc2-c2ccccc21)C(=O)O	none (no result: ERa coact pot, ERa SRC1 inh, ERb SRC1 inh, MRP-1 activ, MRP reversal)
COc1cccc(C2CC(c3ccccc3)Nc3ncnn32)c1 (centres undefined)	none
Cc1cccc(Sc2c(C=O)c3ccccc3n2C)c1	none (no result: Smad3 FoxH1 inh, ERa coact pot, ERa SRC1 inh, ERb SRC1 inh, MRP reversal)
O=C(O)CC[C@@H](C(=O)O)N1C(=O)[C@@H]2[C@@H]3CC[C@@H](C3)[C@@H]2C1=O	none (no result: ERa coact pot, ERa SRC1 inh, ERb SRC1 inh, MRP-1 activ, MRP reversal)
CN(c1ccc(C(=O)NCC2CCCO2)cc1)S(C)(=O)=O (centres undefined)	none
